Laboratory results: PubChem BioAssay (EPA / NIEHS)
Records with an inconclusive call do not appear. Calls of active or inactive are those of the source. Rule for the calls: active = hit-call score of the fitted dose curve at least 0.9, where 1 is the maximum; inconclusive = response in the unintended direction; inactive = score below 0.9.

Assay: CCTE_Mundy_HCI_Cortical_Synap_Neur_Matur_NeuronCount: CCTE's Synaptogenesis and Neurite Maturation Assay in rat cortical cells for Neuron Count, Mundy Lab (AID 2284242);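 for AC50: neuron number from Hoechst nuclei and MAP2 staining by high-content imaging; hits reduce neuron count versus DMSO baseline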
Summary of the method: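 Cortical cells from rat are plated, treated with AraC at DIV 5, and exposed to test chemicals with a media change at DIV 7. At DIV 12 they are fixed and immunostained (MAP2, synaptophysin), and imaged neuron counts are compared against DMSO controls.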
In the case of `COP(=O)(OC)O/C(C)=C/C(=O)N(C)C`, the outcome is reported as “inactive”.
In the case of `CC(C)(C)C(=O)C(Oc1ccc(Cl)cc1)n1cncn1` (stereo not given), the AC50 is reported as 11 µM (active).
In the case of `CC1(C)C(C=C(Cl)Cl)C1C(=O)OC(C#N)c1cccc(Oc2ccccc2)c1` (stereo not given), the outcome is reported as “inactive”.
For `Cc1c(COC(=O)[C@@H]2[C@H](/C=C(\Cl)C(F)(F)F)C2(C)C)cccc1-c1ccccc1`, the AC50 was 2.95 µM (active).
With `CNC(=O)Oc1cccc2ccccc12` the AC50 was 22.9 µM (active).
With `CO/N=C(/C1=NOCCO1)c1ccccc1Oc1ncnc(Oc2ccccc2Cl)c1F` the AC50 was 1.52 µM (active).
In the case of `CCSC(=O)N1CCCCCC1`, the outcome is reported as “inactive”.
For `CCN(CC)c1nc(C)cc(OP(=S)(OC)OC)n1`, the AC50 was 9.92 µM (active).
With `C=C(C)CN(CC)c1c([N+](=O)[O-])cc(C(F)(F)F)cc1[N+](=O)[O-]` the AC50 was 8.46 µM (active).
With `CCOP(=O)(OCC)Oc1nc(Cl)c(Cl)cc1Cl` the outcome was “inactive”.
